Consider 30 compounds from the supplement of paper PMC9135407.

The test system of this experiment is primary human hepatic stellate cells (donor 1). The experiment can be described thus: scaled lipid accumulation score (0 = DMSO-like, 1 = nortriptyline-like); higher = stronger HSC inactivation (lipid re-accumulation), active = hit call of the paper. As to conditions: 48 h. Here is the method: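 Primary lipid accumulation screen in primary human hepatic stellate cell myofibroblasts (donor 1, passage 8) in 384-well plates. 100 nL of library compound was pin-transferred into 30 µL medium in duplicate, and cells were treated for 48 h. The 'Scaled' score combines distance from plate baseline, toxicity and reproducibility penalties, and is normalised to nortriptyline (positive) and DMSO (negative) controls on each plate. A hit is defined as scaled >0.85 or among the top 3 wells per plate.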

Where [1] appears, read: library stock concentration: 1 mM.
The mark [2] stands for this setting: library stock concentration: 10 mM.

Values joined by “and” are separate entries in the source; they are usually repeats but may differ in a detail not shown here. Equal entries are not always repeated. Structures can show the parent of a compound that is named as a salt. Screen size: about 5,800 compounds; about 620 (11%) showed activity. Many of the other results were omitted from the sample, so actives are more common in it than they were. A number with no mark means an inactive call.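 Rule for the calls: active = score above a cut-off or among the top three wells of a plate; in these data no inactive exceeds 0.85.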

Consider `CN[C@@H]1C[C@H]2O[C@@](C)([C@@H]1OC)n1c3ccccc3c3c4c(c5c6ccccc6n2c5c31)C(=O)NC4` [Staurosporine], for which the “scaled lipid accumulation score” value under setting [1] was 0.546 (active).
As to `COC(=O)[C@@]1(O)C[C@H]2O[C@]1(C)n1c3ccccc3c3c4c(c5c6ccccc6n2c5c31)C(=O)NC4`, the “scaled lipid accumulation score” value (library stock concentration: 1.1 mM) is 0.142.
As for `CN[C@@H]1C[C@H]2O[C@@](C)([C@@H]1OC)n1c3ccccc3c3c4c(c5c6ccccc6n2c5c31)C(=O)NC4` [staurosporine], the “scaled lipid accumulation score” value (library stock concentration: 10.7 mM) was 0.643.
Take `O=C(Cc1ccc(Cl)c(Cl)c1)N1CCCCC1CN1CCCC1` (stereo not given): the “scaled lipid accumulation score” value under setting [2] was 0.581 and 0.566.
As to `COC(=O)N1CCN(C(=O)Cc2ccc(Cl)c(Cl)c2)C(CN2CCCC2)C1.O=C(O)/C=C/C(=O)O` (stereo not given), the “scaled lipid accumulation score” value under setting [2] is 0.902 (active).
Same read-out and setting: with `COC(=O)N1CCN(C(=O)Cc2ccc(Cl)c(Cl)c2)C(CN2CCCC2)C1` (stereo not given) the figure was 0.05; with `CO[C@H]1CC=C2CCN3CCC4=C(CC(=O)OC4)[C@]23C1` [Dihydro-beta-erythroidine hydrobromide], not above -0.07; with `COc1ccc2c(c1OC)C(=O)OC2C1c2cc3c(cc2CCN1C)OCO3` (single isomer, unassigned; (+)) [(+)-Hydrastine], not above -0.07.
For `CCCCC/C=C\C/C=C\C/C=C\C/C=C\CCCC(=O)Nc1cccc([N+](=O)[O-])c1` [Arachidonoyl m-Nitroaniline], the “scaled lipid accumulation score” value under setting [1] was not above 0.
Turning to `CCOC(=O)C1(c2ccccc2)CCN(CCC(C#N)(c2ccccc2)c2ccccc2)CC1`, under setting [2], the “scaled lipid accumulation score” value was not above 0.
On the same count and under the same terms, with `CN(C)C(=O)C(CCN1CCC(O)(c2ccc(Cl)cc2)CC1)(c1ccccc1)c1ccccc1.Cl` [Loperamide hydrochloride] the figure was 1.46 (active).
On to `CN(C)C(=O)C(CCN1CCC(O)(c2ccc(Cl)cc2)CC1)(c1ccccc1)c1ccccc1.Cl`, for which, under “library stock concentration: 9.7 mM”, the “scaled lipid accumulation score” value is 1.02 (active).
Take `O=C(N[C@H]1CN2CCC1CC2)c1cc2ccoc2cn1`: the “scaled lipid accumulation score” value under setting [2] was not above -0.055.
For the compound `Cl[C@H]1[C@H](Cl)[C@@H](Cl)[C@@H](Cl)[C@H](Cl)[C@H]1Cl` [Lindane], the “scaled lipid accumulation score” value was not above -0.001 (library stock concentration: 6.9 mM) and not above 0 under setting [2].
Take `OC[C@@H](O)[C@H]1O[C@@H]2O[C@H](C(Cl)(Cl)Cl)O[C@@H]2[C@H]1O`: under setting [2], the “scaled lipid accumulation score” value was not above 0.
In the case of `CN(C)NC(=O)CCC(=O)O` [Daminozide], the “scaled lipid accumulation score” value is not above 0 (library stock concentration: 80 uM), not above 0 (library stock concentration: 400 uM), not above 0 (library stock concentration: 2 mM) and not above 0 under setting [2].
Consider `CC[C@@H](C(=O)[C@@H](C)[C@@H](O)[C@H](C)[C@@H]1O[C@@H]([C@@H](CC)C(=O)O)CC[C@@H]1C)[C@H]1O[C@]2(C=C[C@@H](O)[C@]3(CC[C@@](C)([C@H]4CC[C@](O)(CC)[C@H](C)O4)O3)O2)[C@H](C)C[C@@H]1C` [Salinomycin, sodium], for which, under setting [2], the “scaled lipid accumulation score” value was 0.422.
As for `Clc1ccc(C2=CCCC3CCC2N3)cn1` (stereo not given) [UB 165 fumarate], the “scaled lipid accumulation score” value under setting [2] is 0.039.
On to `NC1=NC(=O)C(c2ccccc2)O1` (stereo not given) [Pemoline], for which the “scaled lipid accumulation score” value under setting [2] is not above 0.
For `C=C(C)[C@@H]1[C@H]2OC(=O)[C@@H]1[C@]1(O)C[C@H]3OC34C(=O)O[C@H]2[C@@]41C.CC(C)(O)[C@@H]1[C@H]2OC(=O)[C@@H]1[C@]1(O)C[C@H]3OC34C(=O)O[C@H]2[C@@]41C` (stereo not given in full) [Picrotoxin], the “scaled lipid accumulation score” value under setting [2] is not above -0.055.
Regarding `O=C1C=C2C(=CCOC2O)O1` (stereo not given) [Patulin], under setting [2], the “scaled lipid accumulation score” value is 1.21 (active).
The same measure, in the same setting: in the case of `C[C@H](N)Cn1ccc2cc(F)c(Cl)cc21.O=C(O)/C=C/C(=O)O` [Ro 60-0175 fumarate] it was 0.953 (active).
Take `O=C[C@H](Cl)[C@@H](O)[C@H](O)[C@H](O)CO` [2-Chloro-2-deoxy-D-glucose]: under setting [2], the “scaled lipid accumulation score” value was not above -0.07.
For the compound `CCN1C[C@]2(COC)CC[C@H](O)[C@]34C1[C@@](O)([C@@H](OC)[C@H]23)[C@@]1(O)C[C@H](OC)[C@H]2C[C@@H]4[C@@H]1[C@H]2OC` [Delsoline], the “scaled lipid accumulation score” value was not above 0.
On to `CN(N=O)c1ccc(O)c(O)c1` [Me-3,4-dephostatin], for which the “scaled lipid accumulation score” value under setting [2] was not above -0.055.
On to `N=C(NCc1ccc(Cl)cc1)SCCCc1c[nH]cn1` [Clobenpropit], for which, under setting [2], the “scaled lipid accumulation score” value is 0.903 (active).
As to `Br.Br.N=C(NCc1ccc(Cl)cc1)SCCCc1c[nH]cn1` [Clobenpropit dihydrobromide], the “scaled lipid accumulation score” value under setting [2] is 1.53 (active).
As for `Clc1ccc(C2CC3CCC2N3)cn1` (stereo not given), the “scaled lipid accumulation score” value (library stock concentration: 24 mM) is not above -0.012.
Turning to `C1=C2CCCN[C@H]2[C@@H]2C[C@H]1[C@H]1CCCCN1C2` [Aloperine], the “scaled lipid accumulation score” value was 0.028 (library stock concentration: 3.33 mM) and 0.068 under setting [2].
For the compound `COc1cc(C=Cc2ccc(OC)c(O)c2)cc(OC)c1`, the “scaled lipid accumulation score” value under setting [1] was 0.176.
